The whole screen tested about 52,000 compounds, of which about 4,300 (8.3%) were called active. This is one part of a sample in which actives are shown more often than they occur. A number with no mark means an inactive call. No stated cut-off is given here; in the data, active means survival mostly below about 52% (no sharp cut-off); inactive means mostly above about 56%.

This test concerns DeltatarO mutant. The test can be described thus: growth inhibition of S. aureus wild type versus tarO mutant, primary screen, teichoic acid synthesis inhibitors, RN4220, OD600 (AID 463173). As to conditions: OD600, 18 h, hits give low values, screened at 18.75 µg/mL (by protocol).
For `CC1=C(C(=O)Nc2cccc(C(F)(F)F)c2)C(c2ccccc2)n2ncnc2N1` (stereo unspecified), the survival is 103%. As for `Cc1c(NC(=O)c2ccc(Cl)cc2)cc(C(C)C)c(O)c1S(=O)(=O)c1ccc(Cl)cc1`, the survival is 75%.

On to `CCN1CCN(c2csc3ccc(C)cc3c2=O)CC1`, for which the survival was 74%.

For `CCOc1ccc(-c2cc(NC(=O)Nc3ccccc3C(F)(F)F)c(C(=O)OC)s2)cc1`, the survival is 60%. Then `COc1ccc(Cl)cc1NC(=O)CN(C)S(=O)(=O)c1ccc2c(c1)CCCN2C(C)=O`, with 78%; and `Cc1ccc(NC(=O)c2cc(S(=O)(=O)NCCC3=CCCCC3)ccc2F)cc1F`, with 115%; and `CN1CCSc2ccc(C(=O)NCc3ccccc3)cc21`, with 67%. Then `CCc1ccccc1NC(=O)Nc1nnc(N(C)Cc2ccccc2)s1`, with 60%. Turning to `CCOc1ccc(CCNC(=O)CCN2N=C(c3ccc(OC)cc3)CCC2=O)cc1OCC`, the survival was 81%. `O=C(Cn1ncn2c(cc3ccccc32)c1=O)NCc1ccc(F)cc1`: the survival was 104%.

For the molecule `COc1ccc(-c2cc3nc(-c4ccccc4)cc(C(F)(F)F)n3n2)cc1`, the survival was 58%. Then `CC(C)OCCCNC(=O)c1ccc(-n2c(-c3ccccc3)cc3c2CCCC3)cc1`, with 75%; and `COc1ccc(C)cc1NC(=O)C(Cc1ccccc1)NS(=O)(=O)c1ccc(Br)s1` (stereo unspecified), with 131%. For the molecule `CCOc1ccc(S(=O)(=O)Nc2cc3c(C(=O)OCc4ccccc4)c(C)oc3c3ccccc23)cc1`, the survival was 94%. The result for `Cc1ccc(C(C)C)c(OCCCn2c(=O)oc3ccccc32)c1` reads -3% (active); that for `CCc1nc2ccccc2n1CCCCOc1ccccc1C`, 0% (active). Consider `Cc1ccc(-n2nnc(-c3nsc(NC(=O)c4cccc(Cl)c4)n3)c2C)cc1C`, for which the survival is 76%. Then `COc1cc(C2c3c(-c4c(C)cc(C)cc4O)n[nH]c3C(=O)N2Cc2ccco2)cc(OC)c1OC` (stereo unspecified), with 67%. For the molecule `Cc1cc2oc(C(=O)Nc3nc(-c4ccccc4)ns3)c(C)c2cc1Cl`, the survival was 45% (active).

On to `CCOC(=O)c1ccccc1NC(=O)Nc1cc2c(cc1N1CCCCC1)n(C)c(=O)n2C`, for which the survival was 76%.

In the case of `CCOC(=O)c1cccc(NS(=O)(=O)c2cc(-c3cnc(C4CC4)o3)ccc2C)c1`, the survival is 90%. Then `CC(Oc1ccc(Br)cc1)C(=O)N(Cc1nc(-c2ccccc2)no1)C(C)C` (stereo unspecified), with 97%; and `Nc1nc(SCC(=O)Nc2cccc(C(F)(F)F)c2)n[nH]1`, with 63%. Then `O=C(O)c1ccc(N2C(=O)c3[nH]nc(-c4ccccc4)c3C2c2cccc(F)c2)cc1` (stereo unspecified), with 92%; and `COc1ccc(CCNc2nc(SCc3cccc(F)c3)nc3ccccc23)cc1OC`, with 85%. Then `CC(C)N1CC(C(=O)Nc2ccccc2)CC1=O` (stereo unspecified), with 73%; and `COc1ccc(N(Cc2nnc3n2CCCCC3)C(=O)Nc2cccc(C)c2)cc1Cl`, with 81%. With `Cc1ccc(C(c2cccc(Br)c2)c2c(C)[nH]c3ccccc23)s1` (stereo unspecified), the survival is 65%. Then `COc1cc(OC)cc(C(=O)Nc2cc3c(cc2N2CCCCC2)n(C)c(=O)n3C)c1`, with 83%; and `CCOC(=O)c1c(NC(=O)c2nc(SC(C)C)ncc2Cl)sc2c1CCCC2`, with 56% (active); and `Cn1nc(-c2ccccc2F)c2cc(C(=O)NCc3ccccc3Cl)sc21`, with 56% (active). The result for `COc1cccc(C(=O)Nc2nc(-c3nnn(-c4ccccc4C(F)(F)F)c3C)ns2)c1` reads 87%. For `COc1ccc(OC)c(S(=O)(=O)NCCc2csc3nc(-c4ccccc4)nn23)c1`, the survival was -1% (active). Then `O=C(CN1CCCC1)N1N=C(c2cccs2)CC1c1cccs1` (stereo unspecified), with 86%. Then `O=C(C1CCCCC1)N1CCN(c2ncnc3c2cnn3-c2ccccc2)CC1`, with 101%; and `COC(=O)Cn1c(SCCOc2ccccc2Cl)nc2ccccc21`, with 42% (active). The result for `Cc1cccc(C)c1NC(=O)Nc1csc2c1CCCC2` reads 78%; that for `CCn1c(SC)nnc1C1CCCN(Cc2ccccc2)C1` (stereo unspecified), 100%; that for `Cc1ccc(S(=O)(=O)Nc2cccc(-c3ccc(N4CCCCC4)nn3)c2)s1`, 76%.

Turning to `Cc1ccc(CN(Cc2ccco2)c2cnc(S(C)(=O)=O)nc2C(=O)Nc2ccccc2Br)o1`, the survival was 44%. The result for `CCc1ccc2c(c1)C1(NN=C(c3ccccc3)S1)C(=O)N2` (stereo unspecified) reads 0% (active). Then `CCN(CC)C(=O)Cn1cc(SCC(=O)Nc2cccc(C)c2)c2ccccc21`, with 69%. Consider `CNC(=O)c1ccc2nc(CCc3ccccc3)oc2c1`, for which the survival is 80%. The result for `COc1ccccc1-c1noc(CCCC(=O)Nc2cc(C)ccc2C)n1` reads 54%. The result for `COc1ccc(S(=O)(=O)NCCc2cn3ccsc3n2)cc1` reads 86%. Then `CCCCN(C(=O)C1CCC1)c1nnc(-c2ccncc2)s1`, with 96%; and `COC(=O)c1cc(S(=O)(=O)N2CCN(c3ccc(F)cc3)CC2)cn1C`, with -5% (active).

In the case of `COc1ccc(CNC(=O)CN2C(=O)CCn3nc(-c4ccccc4)cc32)c(OC)c1`, the survival is 69%. Then `Cc1nc2c(Cl)cc(Cl)cc2[nH]1`, with 88%; and `O=C(NCCCc1ccccc1)c1nn(-c2ccccc2)nc1CO`, with 77%.

Turning to `COc1ccc(NC(=O)Cn2nnnc2-c2ccccc2F)c(C)c1`, the survival was 74%. Then `O=C(Nc1ccc(F)cc1F)N1CCN(c2ccc(Cl)c(Cl)c2)CC1`, with 48% (active).

In the case of `O=C(CCn1c(=O)c2sccc2n(Cc2cccc(F)c2)c1=O)NCc1ccc2c(c1)OCO2`, the survival was 97%. As for `Cc1ccc2nc(NS(=O)(=O)c3ccc(Cl)cc3)c(Nc3ccc(C(=O)O)cc3)nc2c1`, the survival was 109%. Then `COC(=O)c1cn(C(C)C(=O)NCc2ccco2)c2ccccc12` (stereo unspecified), with 91%; and `COc1ccc(N(C)C(C)=O)cc1`, with 91%. The result for `O=c1c2cc3c(cc2n(Cc2cccc(Cl)c2)c(=O)n1Cc1nc(-c2ccccc2)no1)OCO3` reads 61%; that for `COc1cc(NC(=O)Cn2c(=O)n(CC3CCCO3)c(=O)c3cc(OC)c(OC)cc32)cc(OC)c1` (stereo unspecified), 94%; that for `COC(=O)c1c(NC(=O)c2nc(SCc3ccc(C)cc3)ncc2Cl)sc2c1CCCC2`, 46% (active). The result for `COc1ccc(CC(=O)NCC(c2ccc(Cl)cc2)N2CCOCC2)cc1` (stereo unspecified) reads 71%; that for `CCCOc1ccc(C2C(=O)N(C3CCCCC3)CC(=O)N2CCc2ccccc2)cc1OC` (stereo unspecified), 86%; that for `CCCCCC(=O)Nc1ccc(NC(=O)c2cc3ccccc3o2)c(OC)c1`, 68%.

As to `CCCOC(=O)C1=C(C)OC23OC(N)=C(C#N)C12C(=O)c1ccccc13` (stereo unspecified), the survival was 80%. With `CCOC(=O)c1c(NC(=O)C(C)Sc2cn(CCNC(=O)c3ccc(OCC)cc3)c3ccccc23)sc2c1CCC2` (stereo unspecified), the survival was 92%. As to `O=C(CSc1n[nH]c(-c2ccccc2Cl)n1)NCCc1ccccc1`, the survival was 87%.

Turning to `COc1cccc(OCCSc2nc3ccccc3n2CC(=O)N2CCOCC2)c1`, the survival is 44% (active). The result for `Cn1c(/C(C#N)=C/c2ccccc2Br)nc2ccccc21` reads 79%; that for `Cc1ccc2ccc(C(Nc3ccccn3)c3ccccc3)c(O)c2n1` (stereo unspecified), 39% (active). Then `COc1ccc(C(=O)CSc2nc3cc(C(=O)NC4CCCC4)ccc3c(=O)n2CC2CCCO2)cc1` (stereo unspecified), with 95%.

For the molecule `Cc1ccc(CSCCNC(=O)CN(c2cccc(C)c2C)S(=O)(=O)c2ccccc2)cc1`, the survival is 52%.

Take `Cc1cc(C)c(S(=O)(=O)N2CCC(n3c(C(F)(F)F)nc4cccnc43)CC2)c(C)c1`: the survival is 79%. The result for `COc1ccc(-c2nc3c(C#N)c[nH]n3c2NC2CCCC2)c(OC)c1` reads 65%; that for `Cc1ccc(S(=O)(=O)NCC(c2ccc(N(C)C)cc2)N2CCc3ccccc32)cc1` (stereo unspecified), 0% (active). `COc1c(C)cc(NS(=O)(=O)c2ccc3c(c2)OCCO3)cc1C`: the survival was 72%.

For `Cc1cc(C)c2c(-n3cccc3)c(C(=O)NCc3cccc(F)c3)sc2n1`, the survival was 66%. The result for `CCOC(=O)c1c(S(=O)(=O)NCC(=O)N2CCN(c3ccccc3OC)CC2)c(C)n(C)c1C` reads 77%; that for `CCCCOc1ccc(C2=NC(c3ccncc3)=Nc3ccc(Br)cc3N2)cc1`, 12% (active); that for `Cc1cccc(C)c1OCc1nc2c3cnn(-c4ccccc4F)c3ncn2n1`, 109%.

In the case of `COc1ccc(OC)c(NC(=O)c2nc(S(=O)(=O)Cc3ccc(F)cc3)ncc2Cl)c1`, the survival was -5% (active). The result for `COc1cccc(C(=O)Nc2ccc(Cl)c(-c3nc4ccccc4[nH]3)c2)c1` reads 68%. Regarding `CCCN(CCC)C(=O)CSc1nc2sc3c(c2c(=O)n1-c1ccccc1)CCN(C(C)=O)C3`, the survival was 178%. As to `CCCc1nnc(NC(=O)c2nc(S(=O)(=O)Cc3ccc(C)cc3)ncc2Cl)s1`, the survival is 47%. The result for `CCn1c(=O)cc(OCC(=O)N(C)c2ccc(OC)cc2)c2ccccc21` reads 72%; that for `c1ccc2c(c1)n1cnnc1c1nncn21`, 85%; that for `CC(=O)N1c2ccccc2C(=O)C1N1CCN(c2ccccc2)CC1` (stereo unspecified), 85%. In the case of `CCc1cccc(NC(=O)c2c(N3CCCC3=O)c3cc(C)ccc3n2C)c1`, the survival is 74%. The result for `O=C(CSc1nc2c([nH]c3ccccc32)c(=O)n1-c1ccc(Cl)cc1)c1ccccc1` reads 94%; that for `CC(=O)c1cccc(NC(=O)Cn2c(SCC(=O)Nc3ccc(F)cc3)nc3ccccc32)c1`, 20% (active); that for `C/C(=N\NC(N)N)C1CCCCCCCCCCC1`, 0% (active). The result for `CC(C)OCCCNC(=O)CSc1c2c(nc3ccc(Cl)cc13)CCCC2` reads 71%. The result for `COc1cccc(NC(=O)CN2C(=O)c3cccnc3Oc3ccc(Cl)cc32)c1` reads 80%.

The values are drawn from PubChem BioAssay AID463173 (ICCB-Longwood Screening Facility, Harvard Medical School, 2010).
